# Source: PubChem BioAssay (National Center for Advancing Translational Sciences (NCATS))
# Pol eta inh: inhibitors of human DNA polymerase eta. Q9Y253. Potency, µM (doses to about 114 µM), for the others: top-dose activity change, negative = inhibition, usual class: inhibitors. recombinant Pol eta, fluorescent DNA replication assay. 390,000 tested, 1.2% active. AID 588591; further: on the % scale 0 is the no-effect control and ±100 the full control effect
#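 Pol eta (10 nM) was preincubated with compounds for 15 min at room temperature, after which fluorescent replication substrate (50 nM final) was added to start the reaction. Fluorescence was read kinetically at 0 and 10 min.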
# Pol kappa inh: inhibitors of human DNA polymerase kappa. Potency, µM (highest dose often 107 µM), without a hit: at the top dose activity, negative = inhibition, usual class: inhibitors. Q9UBT6. 400,000 tested, 0.53% active. purified Pol kappa, fluorescent DNA synthesis assay, 10 min; further: on the % scale 0 is the no-effect control and ±100 the full control effect
#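 10 nM Pol kappa was preincubated with compounds for 15 min at room temperature. Reaction started with 50 nM (final) substrate. Fluorescence read kinetically at 0 and 10 min.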
# POLB inh: DNA polymerase beta (human) inhibition. Pol beta primer extension/strand displacement, fluorescence kinetic. Potency, µM (series often up to 114 µM), without a hit: at the highest dose activity change, negative = inhibition, most hits filed as inhibitors. 340,000 tested, 1.3% active. AID 485314; further: on the % scale 0 is the no-effect control and ±100 the full control effect
#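 Enzyme-only controls used 10 nM Pol beta; buffer lacking enzyme served as negative control. Compound preincubated 15 min, then 50 nM substrate added; 0 and 10 min reads at room temperature.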
# WRN inhibitor: blocks human WRN helicase. Q14191. WRN helicase unwinding, fluorescent forked duplex, kinetic. Potency, µM (doses to about 114 µM), without a hit: at the highest dose activity change, negative = inhibition, actives largely listed as inhibitors. 360,000 tested, 0.46% active; further: on the % scale 0 is the no-effect control and ±100 the full control effect; nearly all actives have a fitted effect of over 55% in size
#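 Kinetic fluorescence helicase assay: unwinding of a quenched forked DNA duplex (100 nM final) with 2 mM ATP final raises red fluorescence (525/598 nm). Compounds sat 15 min at room temperature with 20 nM WRN beforehand.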
# Pol iota inh: blocks human DNA polymerase iota activity | AID 588590 | 390,000 tested, 1% active | Potency, µM (titrated, usually from 115 µM), for inactives: at the highest dose activity, negative = inhibition, hits mostly inhibitors | Pol iota fluorescent replication assay, 10 min | Q9UNA4
# Target sequence (Q9UNA4 whole entry, looked up): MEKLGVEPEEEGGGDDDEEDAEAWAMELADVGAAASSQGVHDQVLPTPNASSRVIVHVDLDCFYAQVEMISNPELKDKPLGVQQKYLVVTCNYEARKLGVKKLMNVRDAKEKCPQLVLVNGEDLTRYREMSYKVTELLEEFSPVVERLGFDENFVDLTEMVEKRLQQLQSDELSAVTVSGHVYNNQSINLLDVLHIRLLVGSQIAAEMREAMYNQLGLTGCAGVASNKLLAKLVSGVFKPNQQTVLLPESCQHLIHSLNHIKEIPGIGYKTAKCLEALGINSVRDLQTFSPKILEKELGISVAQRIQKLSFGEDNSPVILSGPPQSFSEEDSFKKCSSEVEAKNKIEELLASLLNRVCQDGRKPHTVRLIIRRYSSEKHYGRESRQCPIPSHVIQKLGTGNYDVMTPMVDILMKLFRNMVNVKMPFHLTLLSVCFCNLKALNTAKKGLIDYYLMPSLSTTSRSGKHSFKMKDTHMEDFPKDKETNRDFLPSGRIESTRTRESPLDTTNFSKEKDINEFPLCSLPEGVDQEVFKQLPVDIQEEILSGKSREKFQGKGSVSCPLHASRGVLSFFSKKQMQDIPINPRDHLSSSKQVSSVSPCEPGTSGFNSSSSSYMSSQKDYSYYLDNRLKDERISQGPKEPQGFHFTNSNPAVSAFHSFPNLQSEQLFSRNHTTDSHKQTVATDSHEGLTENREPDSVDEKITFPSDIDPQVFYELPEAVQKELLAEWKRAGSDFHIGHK
#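 Fluorescent replication assay read twice, at 0 min and 10 min after adding 50 nM (final) substrate. Enzyme (10 nM) and compounds were first incubated 15 min at room temperature; enzyme-free buffer wells were negative controls.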
# FEN1 inhibitor: human FEN1 inhibition; 390,000 tested, 0.35% active; Recombinant FEN1 flap cleavage, fluorescence, 15 min; AID 588795; Potency, µM (highest dose often 114 µM), for the others: at the highest dose activity change, negative = inhibition, actives largely listed as inhibitors; further: on the % scale 0 is the no-effect control and ±100 the full control effect; nearly all actives have a fitted effect of over 65% in size
#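 Potency values derive from four-parameter Hill fits of normalized qHTS data. The reaction used 10 nM FEN1 preincubated 15 min at room temperature with compound, then 50 nM DNA substrate, read at 0 and 15 min.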
# Starred values were filed as active, the others as inactive; ? = inconclusive; / = no result given; ! = repeats disagree; [ ] = another dose, or the depositor's remark. In the library only some 2.4% were active in any assay of this set; here they are far more common. The call rests on the fitted dose curve; in most records, active means well fitted curve in the direction sought with a large enough effect; inconclusive means small, poorly fitted or top-dose-only effect, or another doubt; inactive means no such curve, though single readings can be large; an effect the other way counts as inactive or inconclusive. Potency means the concentration at half of the fitted maximal effect.
SMILES,Pol eta inh,Pol kappa inh,POLB inh,WRN inhibitor,Pol iota inh,FEN1 inhibitor
CC(C)C[C@H]1C(=O)N2CCCC2[C@]2(O)O[C@](NC(=O)[C@@H]3C=C4c5cccc6[nH]cc(c56)CC4N(C)C3)(C(C)C)C(=O)N12 (stereo not given in full),-24.7%,?,0.4%,-1.2%,?,-20.2%
COC(=O)[C@]1(C)CC[C@@]2(C)CC[C@@]3(C)C4=CC=C5C(=CC(=O)C(O)=C5C)[C@@]4(C)CC[C@@]3(C)C2C1 (stereo not given in full),/,4.7%[60.1 µM],/,/,/,/
CCCCn1c(N)c(C(=O)OCCOC)c2nc3ccccc3nc21,-2.0%,-16.7%,9.9%,4.2%,66.8%,1.6%
c1csc(CN2CC[C@@]3(CCCNC3)C2)n1,/,-2.1%[60.1 µM],/,/,/,/
O=c1c2ccccc2[se]n1-c1ccccc1,-6.1%,10.4%[60.1 µM],3.16µM*!,-17.2%[11.6 µM],?,79.4µM*
CCOC(=O)N1CCN(/[N+]([O-])=N/Oc2ccc([N+](=O)[O-])cc2[N+](=O)[O-])CC1C (stereo not given),/,-0.8%,/,/,?,-31.5%
N#C/C(=C\c1ccc(O)c(O)c1)C(N)=S,/,0.126µM*,/,/,/,/
Cc1cc(N2CCCCC2)nc2ccc(NC(=O)/C=C/c3ccc(OC(C)C)cc3)cc12,-15.6%,-1.8%,30.2%,/,12.1%,-18.3%
CN1CCN(c2ccc(S(C)(=O)=O)cc2[N+](=O)[O-])CC1,-5.1%,4.5%,-2.2%,6.0%,104.5%,13.6%
Oc1ccccc1/C=N/NP(=S)(c1ccccc1)c1ccccc1,-21.7%,-6.8%,10.5%,-11.2%,84.5%,2.1%
Clc1cncc(N2CCNCC2)n1,/,-2.4%[19.4 µM],/,/,/,/
CCN(CC)c1ccc(/C=C/[N+](=O)[O-])cc1,-10.4%,2.2%,-12.5%,-19.7%,?,?
Cc1cc(/C=C/c2cccc3sc(C)[n+](CCCCI)c23)ccc1N(CCCl)CCCl,/,56.2µM*,/,/,79.4µM*,?
C[C@@H]([C@@H](O)c1ccccc1)N(C)C(=O)Cc1ccccc1,-17.5%,-15.5%,/,1.3%,29.7%,1.9%
COc1cc(/C=C2/C(=O)NC(=O)N(c3ccccc3)C2=O)ccc1O,9.8%,3.1%,1.8%,?,17.3%,3.1%
COCCCn1c(N)c(C(=O)NCCC(C)C)c2nc3ccccc3nc21,-12.4%,-27.6%,5.5%,-16.3%,4.47µM*,?
O=C1C=CC(=O)C(Cl)=C1,/,15.8µM*,/,/,/,/
COc1ccccc1N1C(=O)NC(=O)/C(=C\c2cnn(-c3ccccc3)c2)C1=O,39.8µM*,-18.3%,25.1µM*,?,17.8µM*,-2.7%
CC(C)=CCCN1CCC(NC(=O)C(O)(c2ccccc2)C2CCCC2)CC1 (stereo not given),/,-4.3%[60.1 µM],/,/,/,/
CC(C)OCCCNC(=O)c1c(N)n(CC2CCCO2)c2nc3ccccc3nc12 (stereo not given),-13.1%,-12.7%,?,-21.1%[57.1 µM],7.08µM*,-11.4%
CCc1ccc(NC(=O)Cn2c(=O)oc3cc(S(=O)(=O)NCc4ccccc4)ccc32)cc1,-9.1%,-30.9%,20µM*,/,-12.6%,4.5%
[Hg+][c]1ccccc1,/,2.2%[19.4 µM],/,/,14.1µM*,10µM*
CC(=O)O[C@H]1C(=O)[C@@]2(C)C([C@H](OC(=O)c3ccccc3)[C@]3(O)C[C@H](OC(=O)[C@H](O)[C@@H](NC(=O)c4ccccc4)c4ccccc4)C(C)=C1C3(C)C)[C@]1(OC(C)=O)CO[C@@H]1C[C@@H]2OC(=O)[C@H](C)NC(=O)c1ccc(-c2c3ccc(=O)cc-3oc3cc(O)ccc23)c(C(=O)O)c1 (stereo not given in full),/,4.74µM*,/,/,/,/
CC(=O)Oc1ccc2c3c1OC1[C@@H](OC(C)=O)C=C[C@H]4[C@H](C2)N(C)CC[C@]314 (stereo not given in full),/,2.5%[19.4 µM],/,/,/,/
COc1cc(/C=C/[N+](=O)[O-])ccc1O,5.1%,-43.2%,1.6%,-6.7%,31.6µM*,?
SMILES,Pol eta inh,Pol kappa inh,POLB inh,WRN inhibitor,Pol iota inh,FEN1 inhibitor
O=Cc1ccc(O)c(O)c1,-5.3%,-9.2%,10.7%,0.3%,?,-12.4%
COC1(C)CC(c2ccccc2)c2c(c3ccccc3oc2=O)O1 (stereo not given),/,-2.4%[60.1 µM],/,/,/,/
CCOC(=O)/C=C(C)/C=C/CC(C)CCCC(C)C (stereo not given),/,6.1%[19.4 µM],/,/,/,/
N#CC(C#N)=Cc1cc(O)c(O)c(O)c1,2.24µM*,3.16µM*,-25.7%[57.1 µM],/,9.47µM*,/
ClCCN(CCCl)c1ccc(/C=C/c2sc3ccccc3[n+]2CCCCI)cc1,/,28.2µM*,/,/,89.1µM*,?
Cc1c2cnn(CC(=O)N3CCC4(CC3)OCCO4)c(=O)c2c(C)n1Cc1cccc(Cl)c1,-4.2%,-13.5%,38.4%,-4.8%,-11.7%,-15.6%
O=C(Nc1cc(C(F)(F)F)cc(C(F)(F)F)c1)c1cc(Cl)ccc1O,/,29.9µM*!,/,/,/,/
C=CCN=C=S,/,2.5%[60.1 µM],/,/,/,/
C[N+]1(C)[C@@H]2CC(OC(=O)[C@@H](CO)c3ccccc3)C[C@@H]1[C@H]1O[C@H]12 (stereo not given in full),/,-21.1%[60.1 µM],/,/,/,/
Cc1cccc(C)c1OCc1n[nH]c(=S)n1N,0.2%,-6.8%,38.0%,1.4%,-5.6%,-9.1%
CNC(=S)S,/,15.5%[60.1 µM],/,/,/,/
CNc1cc(Cl)c2nonc2c1[N+](=O)[O-],-13.3%,-25.3%,89.1µM*,?,10µM*,12.6µM*
c1cc(CN2CCC3(CCNCC3)CC2)ccn1,/,-10.1%[60.1 µM],/,/,/,/
Cc1[nH]ccc2c1[nH]c1cc(=O)ccc12,-16.1%,?,?,17.5%,-19.1%,-7.9%
CN1C(=O)NC(=O)/C(=C\C=C\c2ccccc2[N+](=O)[O-])C1=O,?,-10.9%,-0.9%,-0.7%,14.1µM*,?
CCCCn1c(N)c(C(=O)NCc2cccs2)c2nc3ccccc3nc21,-2.7%,-6.6%,-9.1%,-7.5%,?,-21.8%
C#C[C@]1(O)CC[C@H]2[C@@H]3CCC4=CC(=O)CCC4(C)[C@H]3CCC21C (stereo not given in full),/,-5.0%[19.4 µM],/,/,/,/
O=C1NC(=O)N(c2ccccc2)C(=O)/C1=C/c1coc2ccc(O)cc2c1=O,?,?,3.0%,?,22.4µM*,-1.8%
CCCCC/C=C\C/C=C\C/C=C\C/C=C\CCCC(=O)O,/,12.6µM*!,/,/,/,/
O=[N+]([O-])c1ccc(N(CCO)CCO)c2c1no[n+]2[O-],28.2µM*,/,/,-2.8%[11.6 µM],/,/
CCN1C(=O)/C(=C\c2ccc([N+](=O)[O-])s2)C(=O)NC1=S,/,/,4.47µM*,/,/,/
CCOc1ccc(-c2nc3ccc(-c4nc5ccc(N6CCN(C)CC6)cc5[nH]4)cc3[nH]2)cc1,/,0.299µM*,/,/,/,/
CN1C(=O)/C(=C/c2ccc(Cl)s2)C(=O)NC1=S,?,-24.2%,3.9%,14.1µM*,?,-23.7%
N[C@H](CP(=O)(O)O)C(=O)O,/,-6.5%[19.4 µM],/,/,/,/
